DT40 TDP1 CPT: DT40-hTDP1 cell growth loss with CPT | Potency, µM (top dose mostly 46.2 µM), actives largely listed as inhibitors | AID 686979 | chicken DT40 Tdp1-/-;hTDP1 cells + 20 nM CPT, ATP luminescence, 48 h | 420,000 tested, 12% active; further: nearly all actives have a fitted effect of over 55% in size
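Chicken DT40 Tdp1-/- cells stably complemented with human TDP1 were seeded at 400 cells/well in medium containing 20 nM camptothecin, exposed to pin-transferred compounds, and grown at 37 °C for at least 48 hr. Viability was read as ATP luminescence.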
HT1080 IDH1KD tx: toxicity to HT-1080 IDH1 knockdown cells (counter line). HT-1080 IDH1 knockdown viability, ATP luminescence, 48 h. Potency, µM (doses to about 46.1 µM), actives largely listed as cytotoxic. 360,000 tested, 2% active
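% activity derives from luminescence (CellTiter-Glo), normalised to DMSO and no-cell wells. HT-1080-IDH1KD cells, 750/well, had 48 h compound exposure at 37 °C.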
TDP1 cell noCPT: qHTS for Inhibitors of human tyrosyl-DNA phosphodiesterase 1 (TDP1): qHTS in cells in absence of CPT; DT40 Tdp1-/- hTDP1 cells, no CPT, ATP luminescence, 48 h; Potency, µM (top dose mostly 46.2 µM), hits mostly inhibitors; 420,000 tested, 15% active; further: nearly all actives have a fitted effect of over 55% in size
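DT40 Tdp1-/-;hTDP1 cells, no CPT (DMSO vehicle only), 400 cells/well; compounds pin-transferred; ≥48 hr, 37 °C; CellTiter-Glo 30 min RT dark, luminescence read.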
IL1B secr inh: inhibitors of inflammasome signaling (IL-1 beta secretion); activity change, % at 57.5 µM; 360,000 tested, 4.7% active; AID 743279; THP-1 LPS/ATP IL-1B secretion, AlphaLISA, 16 h; hits give low values; in the data active means activity change below about -50%; inconclusive means mostly about -30% to -49%
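Secreted IL-1B measured by AlphaLISA bead assay after 16 h compound exposure of THP-1 cells; compounds (final up to 57.5 uM) added 1 h before LPS (250 ng/mL) and ATP (1.25 mM) stimulation; lower signal means less secretion.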
HT1080NT lethal: kills 2HG-producing HT-1080-NT fibrosarcoma cells; AID 686970; HT-1080-NT fibrosarcoma viability, CellTiter-Glo ATP luminescence, 48 h; Potency, µM (series often up to 46.1 µM), usual class: cytotoxic; 360,000 tested, 1.6% active;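 further: NT is the 2HG producing partner of a matched IDH1 knockdown line; nearly all actives have a fitted effect of over 55% in size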
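Viability of the 2HG-overproducing fibrosarcoma line after 48 hours of compound exposure at 37 degrees C was determined by luminescence with CellTiter-Glo, and concentration-effect curves were then fitted and categorized.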
Each line names hits and unclear results; the compound was inactive in the other large screens; ! = a repeat was not active. Hits are enriched below; roughly 19% of the tested compounds scored in any of these assays. Unless noted, the call rests on the fitted dose curve; in most records, active means well fitted curve in the direction sought with a large enough effect; inconclusive means small, poorly fitted or top-dose-only effect, or another doubt; inactive means no such curve, though single readings can be large; an effect the other way counts as inactive or inconclusive.

CC[C@H]1C2CC3[C@@H]4N(C)c5ccccc5[C@]45C[C@@H](C2[C@H]5O)N3[C@@H]1O (stereo partly drawn)	none (no result: HT1080 IDH1KD tx, IL1B secr inh, HT1080NT lethal)
Cn1cc(C(=O)Cc2ccccc2)c2ccccc21	DT40 TDP1 CPT 16µM, TDP1 cell noCPT inconclusive
COc1ccccc1OCCCn1cc(C(=O)c2ccco2)c2ccccc21	DT40 TDP1 CPT 18µM, TDP1 cell noCPT inconclusive, IL1B secr inh inconclusive
C[C@]12CCC3C(CC[C@]4(O)CC(O)CC[C@@]34C=O)[C@]1(O)CCC2C1=CC(=O)OC1 (stereo partly drawn)	none (no result: HT1080 IDH1KD tx, IL1B secr inh, HT1080NT lethal)
CN1C(=O)N(C)C(=O)C(NS(=O)(=O)c2ccc(N)cc2)(c2ccccc2)C1=O	none
Cc1ccc(C)c(N2CCN(c3nc4ccc(Cl)cc4n4cnnc34)CC2)c1	DT40 TDP1 CPT 18µM, TDP1 cell noCPT 16µM (no result: HT1080 IDH1KD tx, IL1B secr inh, HT1080NT lethal)
O=C(c1cc2cc(Cl)ccc2[nH]1)N1CCC2(CC1)OCCO2	DT40 TDP1 CPT 18µM, TDP1 cell noCPT inconclusive
CN1CC(C(=O)c2cccc(C(F)(F)F)c2)C(c2ccc(Cl)cc2)C1 (stereo not drawn)	DT40 TDP1 CPT 23µM, TDP1 cell noCPT inconclusive, IL1B secr inh -83
CC(C)N1C(=O)CC2(CC[N+](C)(CCOC(=O)C(O)(c3ccccc3)c3ccccc3)CC2)C1=O (stereo not drawn)	none
CN1CCC(O)(c2cccs2)C(C(=O)c2cccs2)C1 (stereo not drawn)	DT40 TDP1 CPT 1.3µM, HT1080 IDH1KD tx inconclusive, TDP1 cell noCPT 3.7µM, IL1B secr inh -94, HT1080NT lethal 23µM
Cc1cc(C)cc(Nc2nc3ccc(C)cc3n3cnnc23)c1	TDP1 cell noCPT inconclusive
CN1CC(C(=O)c2ccccc2)C(c2ccccc2)C1 (stereo not drawn)	DT40 TDP1 CPT inconclusive, TDP1 cell noCPT inconclusive
Cc1cccc(OP(=O)(Nc2ccc(F)cc2)Oc2cccc(C)c2)c1	HT1080 IDH1KD tx inconclusive, TDP1 cell noCPT inconclusive, IL1B secr inh -72, HT1080NT lethal 23µM
C[C@@H]1O[C@@H](O[C@H]2CC[C@]3(C=O)C4CC[C@]5(C)[C@@H](C6=CC(=O)OC6)CC[C@]5(O)[C@@H]4CC[C@]3(O)C2)[C@H](O)[C@H](O)[C@H]1O (stereo partly drawn)	DT40 TDP1 CPT 0.37µM, TDP1 cell noCPT 0.33µM (no result: HT1080 IDH1KD tx, IL1B secr inh, HT1080NT lethal)
CC(C)(C)c1ccc(OCC(=O)Nc2ccc(Cl)cc2C(=O)c2ccccc2)cc1	DT40 TDP1 CPT inconclusive (no result: HT1080 IDH1KD tx, IL1B secr inh, HT1080NT lethal)
CC1O[C@@H](OC2CC[C@@]3(C=O)C4CC[C@]5(C)C(C6=CC(=O)OC6)CC[C@@]5(O)C4CC[C@]3(O)C2)C(O)C(O)C1O (stereo partly drawn)	DT40 TDP1 CPT 0.46µM, TDP1 cell noCPT 0.58µM (no result: HT1080 IDH1KD tx, IL1B secr inh, HT1080NT lethal)
COC(=O)C1=C(c2cc3ccccc3o2)C[C@@H]2CC[C@H]1N2C(=O)NCCNC(C)=O	none (no result: TDP1 cell noCPT)
Cc1ccc(-c2csc(NC(CO)c3nc4ccccc4n3CCOCCO)n2)cc1 (stereo not drawn)	DT40 TDP1 CPT inconclusive, TDP1 cell noCPT 23µM
CC(Cc1ccccc1)NCC(=O)Nc1cc(N(C)C)nc2ccccc12 (stereo not drawn)	DT40 TDP1 CPT inconclusive, HT1080 IDH1KD tx 23µM, TDP1 cell noCPT inconclusive, HT1080NT lethal inconclusive (no result: IL1B secr inh)
Cc1nc2ccccc2c(=O)n1-c1ccc(F)cc1F	none
CN(C)c1ccc(CCN2CCOCC2)cc1	none
COc1ccc(NC(=O)N2C[C@@H]3C[C@@H](C2)c2cccc(=O)n2C3)cc1	none
COC(=O)C1=C(c2cc3ccccc3o2)C[C@@H]2CC[C@H]1N2C(=O)NCc1ccccc1	DT40 TDP1 CPT inconclusive (no result: TDP1 cell noCPT)
COc1cccc(C)c1NC1=NCCO1	none
Cc1ccc(S(=O)(=O)N2Cc3cc(-c4cccc(F)c4)ccc3-n3nncc3C2)cc1	none
O=C1NC(=O)C2(Cc3ccccc3N3CCCC32)C(=O)N1c1ccccc1 (stereo not drawn)	none
O=P(/C(=N/O)N1CCCCC1)(N1CCOCC1)N1CCOCC1	none
O=C(O)Cc1ccc(OCCNC[C@H](O)c2ccccc2)cc1	TDP1 cell noCPT inconclusive (no result: HT1080 IDH1KD tx, IL1B secr inh, HT1080NT lethal)
COc1cccc(CC(=O)N(C)C2CCCN(Cc3ccccc3F)C2)c1 (stereo not drawn)	TDP1 cell noCPT inconclusive
COc1ccccc1CCNC1CCC(C(C)(C)C)CC1 (stereo not drawn)	DT40 TDP1 CPT inconclusive, HT1080 IDH1KD tx inconclusive, TDP1 cell noCPT 21µM, IL1B secr inh -65, HT1080NT lethal inconclusive
